Source: PubChem BioAssay AID588591 (National Center for Advancing Translational Sciences (NCATS), 2011)
Out of some 390,000 compounds screened, about 4,700 (1.2%) were called active. Not shown: some 4% with an inconclusive outcome. The call rests on the fitted dose curve; in most records, active means well fitted inhibition curve with a large enough effect; inconclusive means small, poorly fitted or top-dose-only effect, or another doubt; inactive means no such curve, though single readings can be large or run the other way. What follows is part of a selection rich in actives, with near analogues and random picks from the rest.

Each compound was assayed against DNA polymerase eta (Homo sapiens) (UniProt Q9Y253) (assay: qHTS for Inhibitors of Polymerase Eta). Settings: recombinant Pol eta, fluorescent DNA replication assay; series mostly up to 114 µM; activity change, negative = inhibition: at the top concentration.
Chain of DNA polymerase eta (Homo sapiens) (Q9Y253 whole entry, looked up): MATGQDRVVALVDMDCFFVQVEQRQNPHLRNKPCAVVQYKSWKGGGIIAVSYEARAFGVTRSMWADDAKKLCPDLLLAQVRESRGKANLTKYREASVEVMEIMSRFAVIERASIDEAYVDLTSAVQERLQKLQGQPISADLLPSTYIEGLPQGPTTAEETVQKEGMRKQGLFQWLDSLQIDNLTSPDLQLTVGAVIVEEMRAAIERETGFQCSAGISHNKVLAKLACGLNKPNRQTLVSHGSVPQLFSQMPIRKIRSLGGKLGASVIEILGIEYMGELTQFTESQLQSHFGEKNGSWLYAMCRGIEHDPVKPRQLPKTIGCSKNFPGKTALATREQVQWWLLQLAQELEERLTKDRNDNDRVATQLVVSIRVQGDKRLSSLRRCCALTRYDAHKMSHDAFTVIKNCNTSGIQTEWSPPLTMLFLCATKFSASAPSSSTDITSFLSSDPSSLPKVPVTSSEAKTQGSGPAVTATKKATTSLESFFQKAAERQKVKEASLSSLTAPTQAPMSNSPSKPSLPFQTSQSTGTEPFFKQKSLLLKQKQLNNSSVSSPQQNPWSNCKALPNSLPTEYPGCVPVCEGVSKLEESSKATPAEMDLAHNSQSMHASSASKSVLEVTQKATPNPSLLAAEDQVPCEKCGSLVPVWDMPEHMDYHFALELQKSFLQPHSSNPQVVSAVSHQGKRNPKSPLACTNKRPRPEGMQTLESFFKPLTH
Description: The Y-family of DNA polymerases, such as Pol eta, are specifically involved in DNA repair. Pol eta copies undamaged DNA with a lower fidelity than other DNA-directed polymerases. However, it accurately replicates UV-damaged DNA; when thymine dimers are present, this polymerase inserts the complementary nucleotides in the newly synthesized DNA, thereby bypassing the lesion and suppressing the mutagenic effect of UV-induced DNA damage. […] Thus, while pol eta's (and most likely iota's) normal function is to protect humans against the deleterious consequences of DNA damage, under certain conditions they can have deleterious effects on human health. As a consequence, we propose to utilize a high throughput replication assay to identify small molecule inhibitors of pol eta. In a collaboration between the National Institute of Child Health & Human Development (NICHD) and NIH Chemical Genomics Center, a high-throughput, fluorescent screen was developed to screen the NIH Molecular Libraries Small Molecule Repository (MLSMR). This screen is used to identify inhibitors of pol eta. NIH Chemical Genomics Center [NCGC] NIH Molecular Libraries Probe Centers Network [MLPCN] MLPCN Grant: MH090825 Assay Submitter (PI): Roger Woodgate, NICHD)
Three microliters of reagents (buffer in column 3 and 4 as negative control and 10 nM Pol eta in columns 1, 2, and 5-48) were dispensed into a 1,536-well black solid-bottomed plate. Compounds (23 nL) were transferred via Kalypsys pin tool equipped with 1536-pin array. The plates were then incubated for 15 min at room temperature, and 1 µL substrate (50 nM final concentration) was added to start the reaction and kinetically read twice at 0 min and 10 min on the Viewlux reader
On the % scale 0 is the no-effect control and ±100 the full control effect; potency means the concentration at half of the fitted maximal effect.

Potency, active:
Cc1cc(/C=C2/C(=N)N3C(=NC2=O)SN=C3S(C)(=O)=O)c(C)n1-c1ccccc1 44.7 µM, CCc1nnc(NC(=O)Cc2cccs2)s1 35.5 µM, O=C1/C(=C\c2ccc([N+](=O)[O-])cc2)CS(=O)(=O)C/C1=C/c1ccc([N+](=O)[O-])cc1 15.8 µM, O=C(NC1=CC(=O)c2ccccc2C1=O)c1ccccc1 89.1 µM, NC(=O)CSc1nnc(NC(=O)c2ccc(Br)o2)s1 20 µM, O=C(COC(=O)c1ccc(F)cc1F)Nc1ncccn1 22.4 µM, Cc1ccc(SCC(=O)NC(=O)NCc2ccco2)c(C)c1 14.1 µM, COC(=O)c1cnn2c(C(F)(F)F)cc(-c3ccco3)nc12 20 µM, N#Cc1ccccc1CN1C(=O)S/C(=C/c2cccn2-c2cccc(C(=O)O)c2)C1=O 3.16 µM, CCOc1cccc2c1N[C@@H](c1ccc(C(=O)O)cc1)[C@H]1CC=C[C@@H]21 8.91 µM, Nc1ccc2nc3c(=O)[nH]c(=S)[nH]c3nc2c1 1.12 µM, O=c1[nH]n2c(=O)c3c([nH]c2c1N=Nc1ccccc1)CCC3 31.6 µM, CCc1ccc2nc3sc(C(=O)Nc4nnc(CC)s4)c(N)c3cc2c1 50.1 µM, Cc1ccc(O)c(/C=N/NC(=O)COc2ccc3c(C)cc(=O)oc3c2)c1 50.1 µM, O=c1[nH]n(-c2ccc([N+](=O)[O-])cc2)c(=O)c2ccccc12 39.8 µM, Cc1cc(O)c(C(=O)/C=C/c2c(F)c(F)c(F)c(F)c2F)c(=O)o1 35.5 µM, Oc1c(Cl)cc(Cl)c(Cl)c1Cc1c(O)c(Cl)cc(Cl)c1Cl 44.7 µM, ON=C1/C(=N\O)CC2(C/C1=N/O)OCCO2 56.2 µM, COc1ccc(S(=O)(=O)/N=C2\C=C(NS(=O)(=O)c3ccccc3)C(=O)c3ccccc32)cc1 22.4 µM

Activity change, negative = inhibition, inactive:
Cc1ccc(CNC(=O)CSC2=Nc3ccccc3C3=NC(C)C(=O)N23)cc1 (stereo not given) -3.8%, Cc1c(Cl)cccc1NC(=O)N1CCN(C(=O)c2nsc3ccccc23)CC1 -7.64%, Cc1nc2nc(SCC(=O)N(Cc3ccccc3)C(C)C)nn2c(C)c1Cc1ccccc1Cl -23.9%, O=C(Nc1ccc(F)cc1F)c1ccc2c(=O)n3c(nc2c1)CCCCC3 7.2%, O=C(CCc1nc(CN2CCN(S(=O)(=O)c3ccc(F)cc3)CC2)no1)N1CCCCC1 -11.5%, C=CCC1(C#N)C(=S)NC(C)=C(C(=O)OCC)C1c1ccccc1 (stereo not given) -9.51%, O=C(NCCc1ccccc1)c1cnc2sc(N3CCCC3)nn2c1=O -9.25%, CCOC(=O)C1CCN(C(=O)CSc2c3c(nc4ccc(Cl)cc24)CCCC3)CC1 -10.1%, CCSc1nnc(NC(=O)c2cc(=O)c3cc(C)c(C)cc3o2)s1 -14.5%, O=c1cc(CSc2ncn[nH]2)[nH]c2ccc(F)cc12 -5.87%, Cc1ccc(NC(=O)CSc2nc3c([nH]c4ccccc43)c(=O)n2-c2ccccc2)cc1Cl 2.47%, CCOC(=O)c1cc2c(=O)n3ccccc3nc2n(CCCOC)c1=NC(=O)C(C)(C)Oc1ccc(Cl)cc1 -19.7%, O=C(COC(=O)c1cc(S(=O)(=O)N2CCOCC2)ccc1Cl)NCCc1ccccc1 -21.4%, CN(CCOc1ccccc1)Cc1nc2cc(Cl)ccc2c(=O)[nH]1 -11.3%, CCOc1ccc(-c2cc3nc(C4CCN(C(=O)OC(C)(C)C)CC4)c(C(=O)Nc4cccc(CC)c4)cn3n2)cc1 -17.4%, Cc1ccccc1-c1nc(SCC(=O)N(C)c2ccccc2)c2c(=O)n(C)c(=O)n(C)c2n1 -25%, COc1ccc(CCNC(=O)c2cc3cccc4c3n2CC(C)S4)c(OC)c1OC (stereo not given) -16%, CC1CCN(c2ccc(C(=O)Nc3nnc(C4CC4)s3)cc2[N+](=O)[O-])CC1 -2.8%, COc1cc(OC)cc(C(=O)Nc2nnc(SCC(=O)NCC3CCCO3)s2)c1 (stereo not given) -19.7%, Cc1ccc(NC(=O)Cn2cnc3nc4c(cc3c2=O)CCCC4)cc1Cl -16.6%, CCCN(C(=O)Cn1ncc2c([nH]c3ccc(C)cc32)c1=O)c1ccccc1C -17.1%, COc1ccc(N(C)C(=O)C2CCN(S(=O)(=O)c3cc(Br)cc4c3N(C(C)=O)CC4)CC2)cc1 -9.98%, CCCNC(=O)c1ccc2c(c1)ncn2-c1ccc(C)cc1C 8.94%, CCOC(=O)C1C(=O)C=C(c2ccc(OC)cc2)CC1c1ccco1 (stereo not given) -5.95%, CC1CCN(c2nc3ccc(C(=O)N4CCN(c5ccccc5)CC4)cc3s2)CC1 -14.8%, CC(=O)Nc1cc(C(=O)NCc2ccc(F)cc2)ccc1Sc1ccc(F)cc1 -24.5%, Cc1ccc2oc(=O)c3cnn(CC(=O)N4CCN(c5cccc(Cl)c5)CC4)c3c2c1 -17.3%, COc1ccc(C2(Nc3cccc(F)c3)C(=O)c3ccccc3C2=O)cc1 -17.8%, COc1ccc(CCC(=O)NCc2ccc3c(c2)CCN3C(=O)c2ccc(F)cc2)cc1 -11.5%, CCOC(=O)C1=C(c2ccccc2)Nc2ncnn2C1c1ccc(Cl)cc1 (stereo not given) -18.3%, CCOc1ccc(NC(=O)c2ncoc2-c2ccco2)cc1 -22.9%, Cc1ccc2c(c1)-c1c(cnn1CC(=O)Nc1ccccc1C#N)CO2 -20.4%, Cc1ccc(NC(=O)CN2C(=O)CC(C)Sc3ccccc32)c(C)c1 (stereo not given) -18.6%, CCOC(=O)c1cc2c(=O)n3ccccc3nc2n(Cc2ccco2)c1=NC(=O)c1ccc(F)cc1 1.02%, CCCCNC(=O)c1cc(-c2ccc(Cl)c(Cl)c2)on1 -6.17%, O=C(c1ccccc1)c1ccc(OC(=O)N2CCCC2)cc1 -11.8%, Cc1ccc2nc(COc3cccc(NC(=O)Nc4ccc(C)c(Cl)c4)c3)cc(=O)n2c1 -18.4%, Cc1ccc(CN2CCC(CNC(=O)c3cnn(-c4ccccc4Cl)c3C3CCN(C(=O)OC(C)(C)C)CC3)CC2)cc1 -19.5%, CC(=O)c1cc(C#N)c(SCC(=O)Nc2nccs2)nc1C -3.13%, COc1ccccc1CNC(=O)c1ccc(-n2c(C)cc3c2CCCC3)cc1 -7.73%, CCOC(=O)c1ccc(-c2ccc(/C=C(\C#N)C(=O)Nc3ccc(C)cc3)o2)cc1 -6.58%, Cc1ccc2nc3c(cc(C(=O)NC4CCCCC4)c(=N)n3C(C)C)c(=O)n2c1 -13.7%, CCOc1ccc(NC(=O)C/C(C)=N/NC(=O)Cc2cccs2)cc1 -8.22%, CCCCC12CN3CC(C)(CN(C1)C3c1ccc(O)c(OC)c1)C2=O (stereo not given) -16.3%, COc1ccccc1Cc1nc2ccccc2nc1SCC(=O)N1CCCc2ccccc21 6.87%, CCOC(=O)CSC1=Nc2ccccc2C2=NC(CCC(=O)NCc3ccc(F)cc3)C(=O)N12 (stereo not given) 3.45%, CC(C)CC(=O)NCC(c1ccc2c(c1)OCO2)N1CCN(c2ccc(F)cc2)CC1 (stereo not given) -22.4%, CC1=C(C(=O)OCc2ccc(C)cc2)C(c2c(Cl)cccc2Cl)CC(=O)N1 (stereo not given) -15.6%, O=C(CN1C(=O)CCn2nc(-c3ccccc3)cc21)NCc1ccccc1 -13.6%, CC(=O)c1ccc(NC(=O)CSc2nc(-c3ccccc3F)nc3c2c(=O)n(C)c(=O)n3C)cc1 0.181%, O=C(COc1ccc2c(C(F)(F)F)cc(=O)oc2c1)Nc1ccc2c(c1)OCCO2 -13.5%, N#Cc1ccc(-c2cccs2)nc1SCc1ccc(Br)cc1 -21.6%, Cc1ccc(C(=O)N/N=C/c2sc(=O)n(Cc3cccc(C(=O)O)c3)c2Cl)cc1 -4.43%, O=C(c1cccs1)c1cn(CCOc2ccc(Cl)cc2)c2ccccc12 -12.8%, Cc1cccc(C(C)C)c1NC(=O)C(NS(=O)(=O)c1cccc2nsnc12)c1ccccc1 (stereo not given) -7.33%, COc1ccc(Br)cc1CNC(=O)c1cc(=O)[nH]c2ccc(S(=O)(=O)N3CCCC3)cc12 -19.4%, Cc1cccc(C)c1-n1ncc(C(=O)NCCCN2CCCCC2)c1C1CCN(C(=O)OC(C)(C)C)CC1 -12.6%, CSc1cccc(NC(=O)CN2C(=O)CCc3cc(S(=O)(=O)N4CCCCC4)ccc32)c1 -5.6%, CC(Oc1ccccc1)C(=O)NN1Cc2ccccc2C1=N (stereo not given) 6.77%, CCc1nnc(NC(=O)CCC(=O)NCc2ccccc2OC)s1 -7.14%, COc1ccc(-c2nn3c(=O)cc(CN4CCN(C(=O)c5ccc(OC)c(OC)c5)CC4)nc3s2)cc1 -13.7%, Cc1ccc(C)c2c1cc(C)c1nnc(SCC(=O)Nc3cccc(C(=O)O)c3)n12 -10.7%, O=C1OC(C(=O)Nc2cccc(Br)c2)Cc2ccccc21 (stereo not given) -1.35%, C#CCOCCOCCOCCNc1nc(N2CCN(C(=O)C([C@@H](C)CC)n3cc(C(N)COC(=O)C(F)(F)F)nn3)CC2)nc(N2CCN(C(=O)[C@H](CCCCN)n3cc(C(N)CC(C)C)nn3)CC2)n1 (stereo not given in full) -1.59%, CCOc1ccccc1NC(=O)Cn1c(=O)n(Cc2ccccc2)c(=O)c2c(C)c(C(=O)N(C)C)sc21 -27%, NC(=O)C1CCN(C(=O)c2cccc(NC(=O)c3nsc4ccccc34)c2)CC1 -11%, CCOc1ccc(-c2cc3nc(C4CCN(C(=O)OC(C)(C)C)CC4)c(C(=O)Nc4ccc(C(=O)OC)cc4)cn3n2)cc1 -17.3%, CCc1nn(CC(=O)N2CCN(CC)CC2)c(=O)c2cccn12 -4.37%, CCOC(=O)C1CCCN(C(=O)c2ccc(CS(=O)(=O)c3ccc(Br)cc3)o2)C1 (stereo not given) -7.23%, CCOc1ccc(CNC(=O)c2cc(-c3ccc(Cl)s3)nc3ccccc23)cc1 -8.47%, O=C(CCc1ccccc1)NCCc1cccs1 -16.9%, C=CCC(CC=C)(C(N)=O)c1ccccc1 -13.7%, Cc1ccc(-c2ccc(/C=C(\C#N)C(N)=S)o2)c([N+](=O)[O-])c1 -15.7%, CCCCN(C)c1nnc(NC(=O)Nc2ccc(Br)c(C)c2)s1 -6.03%, COc1ccc(S(=O)(=O)Nc2cc3c(C(=O)OC(C)C)c(C)oc3c3ccccc23)cc1 -13.5%, COc1ccc(Cn2ccc3nc(C)c(C(=O)Nc4ccc(C)c(F)c4)cc3c2=O)cc1 -17.6%
